Hits are enriched below; roughly 20% of the tested compounds scored in any of these assays.
HCMV inh = blocks human cytomegalovirus replication; HFF cells, HCMV-luciferase reporter, 72 h; stronger effect = lower value; activity change, negative = inhibition, % at 57.5 µM; 410,000 tested, 4.5% active; AID 1259415; in the data active = activity change below about -60%; inconclusive = no clear call, values can overlap the other calls; inactive = above about -39%; also: % is scaled to controls: 0 for no effect and ±100 for the full control effect
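Two-dose cell screen: HFF monolayers treated with compounds and infected with luciferase-expressing HCMV at 1 PFU/cell, 72 h at 37C, then lysed for luciferase measurement.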
Shiga inhibitor = blocks Shiga toxin action in Vero cells; Vero cells, Shiga toxin protein synthesis inhibition reporter; inhibition, % at 38.7 µM; 290,000 tested, 9.2% active; AID 2315; in the data active = inhibition mostly above about 28%, no sharp cut-off; inactive = mostly below about 43%; also: 0% is about no effect
Pf growth 96h = inhibits malaria parasite growth, 96 h; P. falciparum luciferase reporter growth, 96 h; Potency, µM (top dose mostly 28.7 µM), for the others: at the highest dose activity change, negative = inhibition, actives largely listed as inhibitors; 320,000 tested, 6.9% active; AID 504834; also: potency is read from the fitted curve at half-maximal effect; % is scaled to controls: 0 for no effect and ±100 for the full control effect
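Erythrocytes infected with luciferase-expressing P. falciparum were dispensed at 2% hematocrit and 0.05% parasitemia (final), then incubated with compounds 96 hours at 37 C in 5% CO2. Luminescence after detection reagent addition reported growth.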
Pf growth 48h = inhibits P. falciparum growth in the first generation, 48 h; Potency, µM (top dose mostly 28.7 µM), without a hit: at the highest dose activity change, negative = inhibition, usual class: inhibitors; P. falciparum luciferase growth in erythrocytes, 48 h; 310,000 tested, 5.9% active; AID 504832; also: potency is read from the fitted curve at half-maximal effect; % is scaled to controls: 0 for no effect and ±100 for the full control effect
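Read-out is firefly luciferase luminescence from an integrated reporter in P. falciparum, so falling signal marks reduced parasite growth. Infected erythrocytes were at 2% hematocrit and 0.1% parasitemia (final) in Albumax-supplemented RPMI 1640.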
CHX counter = counter-screen hit for Shiga toxin inhibitors, cycloheximide. 300,000 tested, 12% active. cell reporter, cycloheximide protein synthesis inhibition counterscreen. max response, %; in the data active = max response mostly above about 13%, no sharp cut-off; inactive = mostly below about 14%; also: read at 38.3 µM for the half of the compounds with a filed dose; 0% is about no effect
* hit, by the source's call; ? = inconclusive; / = not tested or not shown; [ ] = dose if it differs, or a comment. Unless noted, calls follow the shape of the dose curve; as a rule, active = well fitted inhibition curve with a large enough effect; inconclusive = small, poorly fitted or top-dose-only effect, or another doubt; inactive = no such curve, though single readings can be large or run the other way.

SMILES | HCMV inh | Shiga inhibitor | Pf growth 96h | Pf growth 48h | CHX counter
CCOC(=O)c1c(C)oc2c1c(C=NCCO)c(O)c1ccccc12 | 9 | 44 | 13µM* | ? | 28*
CSc1nc(N)n2nc(-c3ccc(Cl)cc3)cc2n1 | 39 | 86* | 261% | 151% | 47*
COc1ccc(/C=N/NC(=O)c2cc[n+]([O-])cc2)cc1O | -18 | 8 | 29% | 6% | 12
O=C1CCN(Cc2ccccc2)CCN1CCSc1ccccc1 | 99 | 41* | 147% | 125% | 42*
COc1ccc(CN2CCN(CCCc3ccccc3)C(CCO)C2)c(OC)c1 (centres undefined) | 34 | -2 | ? | -25% | -2
CCn1nc(C)cc1-c1nnc(SCC(=O)Nc2ccccc2)n1CCCOC | -9 | 15 | -4% | 27% | 2
COc1cccc(OCCSc2nc3ccccc3n2CC(=O)N2CCOCC2)c1 | 6 | / | / | / | /
C=CCn1c(SCC(=O)N2CCN(CCO)CC2)nc2sc3c(c2c1=O)CCC3 | -7 | -30 | ? | -10% | -3
COc1ccc(C(=O)Nc2cccc([N+](=O)[O-])c2)cc1Br | 46 | / | / | / | /
O=C(Nc1ccccc1N1CCN(c2ccc(F)cc2)CC1)C1CCCCC1 | 3 | 5 | 84% | ? | 13
O=C1NC2(CCCCC2)C(=O)N1c1ccccc1 | 0 | -16 | / | 0% | -2
O=C(Cc1cccs1)N[C@@H]1c2ccccc2CC[C@H]1OCc1ccccc1 | -99* | / | / | / | /
COc1cc(CCCN2C(=S)NC[C@@H]2Cc2ccccc2)cc(OC)c1OC | 12 | -4 | -11% | -16% | 2
COc1cc(/C=N/n2cc(-c3ccccc3)[nH]c2=S)cc(OC)c1O | 14 | 36 | ? | 12µM* | 62*
O=C(Nc1ccsn1)c1ccc(Cl)cc1Cl | -4 | 47* | 137% | 134% | 41*
CCNc1nc(NCC)nc(-n2nc(C)cc2C)n1 | ? | -9 | 2.1µM* | 4.1µM* | -4
COc1ccc(-c2nn(-c3ccccc3C)cc2CNC(C)Cn2cncn2)cc1F (centres undefined) | 24 | -7 | ? | ? | -1
CC1=C(C(=O)N2CCCCCC2)CC(CC(=O)NCCCN(C)C)C(=O)N1Cc1ccc(C(C)(C)C)cc1 (centres undefined) | -5 | / | / | / | /
N#Cc1nc(-c2ccco2)oc1NCc1ccc(F)cc1 | -24 | 34 | / | 19% | 12
CC(=O)Nc1ccc(NC2=C(Cl)C(=O)c3ccccc3C2=O)cc1 | -101* | 39 | 18% | 0% | 18
O=C(NCc1ccc(Cl)cc1)C(=O)c1cn(CC(=O)N2CCOCC2)c2ccccc12 | -87* | 15 | 13µM* | 19% | -3
COC(=O)CS(=O)(=O)c1cccc2cccnc12 | -15 | -8 | ? | 15% | -4
Clc1ccc(-c2ccc(CN3CCCCC3)o2)cc1 | 7 | 39* | ? | -11% | 25*
CN(C)S(=O)(=O)N1CCc2ccc(NC(=O)C3CCCO3)cc2C1 (centres undefined) | / | -2 | ? | -8% | 15
Cc1ccc2cc(CCNC(=O)CC(C)C)c(=O)[nH]c2c1 | -67* | -7 | ? | 3% | -2
SMILES | HCMV inh | Shiga inhibitor | Pf growth 96h | Pf growth 48h | CHX counter
COc1cccc2cc(C(C)=O)oc12 | -10 | -5 | ? | -9% | -2
COC(=O)[C@@]12CCCN1[C@H](c1ccc(-c3ccc(OC)cc3)cc1)[C@@H]1C(=O)N(C)C(=O)[C@@H]12 | -27 | / | 9.3µM* | 5.9µM* | /
c1ccc(SCc2nc3ccccc3s2)nc1 | 81 | 81* | 269% | 18%[0.00184 µM] | 33*
COc1ccc2oc(=O)cc(CN3CCN(C(=O)c4ccccc4)CC3)c2c1 | 8 | / | / | / | /
S=C(Nc1ccc2c(c1)OCO2)Nc1ccccc1Cl | -26 | 35* | 53% | 142% | 24*
Cc1cc(Nc2ccc(Br)c(C)c2)n2nc(C)nc2n1 | -4 | -12 | 10µM* | 0.26µM* | -4
CC(=O)Nc1ccc(NC(=O)c2ccccc2-n2cnnn2)cc1 | / | / | 9% | 35% | /
CCC(=O)Oc1ccc(C(=O)Nc2c[nH]c(=O)[nH]c2=O)cc1 | ? | 13 | 28% | 17% | -2
Cc1c(NC(=O)C(C)N2C(=O)C3C4C=CC(C4)C3C2=O)c(=O)n(-c2ccccc2)n1C (centres undefined) | -66* | 10 | 4% | / | -4
COc1ccc(NC(=O)c2cncc(Br)c2)c(S(=O)(=O)N2CCOCC2)c1 | -23 | -15 | 10µM* | ? | -2
CCOc1ccc(NC(=O)COC(=O)C2CC2C)cc1 (centres undefined) | -30 | / | / | / | /
CCOc1ccc(CNC(=O)CN2C(=O)CSc3c2c(C)nn3-c2ccccc2)cc1 | -17 | / | / | / | /

Source: PubChem BioAssay
